The first experiment deals with ACCN2. Description: pooled miR-30 sensor sort-seq; sequence = guide strand. The settings on record: shRNA.
With TATAGCAATATAGAGTCTGTAT, the sensor-assay potency score (higher = more potent) was -0.0507.

Turning to TTTGTTGAACTTCTTGGCCAGG, the sensor-assay potency score (higher = more potent) was -0.861.

Turning to TGGATCTGCACTTTGATGCCTG, the sensor-assay potency score (higher = more potent) is -0.178.

On to TTTGCTGGGGATCTTGACCATG, for which the sensor-assay potency score (higher = more potent) is -1.14.

TGAACGTGTAGCACTTTCCATA: the sensor-assay potency score (higher = more potent) is -0.947.

For the sequence TAGTACTGCACACGCTCCGTGC, the sensor-assay potency score (higher = more potent) is -0.962.

TTTGTCCTGCAGTATCTCCAGC: the sensor-assay potency score (higher = more potent) is -1.1.

With ATAGCGTGTGAAGACCACCTTG, the sensor-assay potency score (higher = more potent) was -0.485.

As to TCGTTGAGGTTGCACAGCGTGA, the sensor-assay potency score (higher = more potent) was -1.57.

TCGGTCGTAGAACTCACGCATG: the sensor-assay potency score (higher = more potent) is -0.983.

TTTTCATCTGCCATCTGTGTGT displayed a sensor-assay potency score (higher = more potent) of 0.238.

As to TTCATCCTGACTATGGATCTGC, the sensor-assay potency score (higher = more potent) turned out to be 0.145.

Another experiment deals with ACCN3. The description is as above. The following applies: shRNA.
Take TAGTAGTGGTGAGCAGCTCTGC: the sensor-assay potency score (higher = more potent) was -0.938.

As for TAAATGTGTAGCACTTTCCCAT, the sensor-assay potency score (higher = more potent) was -0.325.

Consider TGTAGCACTTTCCCATCCGGGT, for which the sensor-assay potency score (higher = more potent) was -0.708.

Regarding TATCCCAGGACCTTGTCTCGGA, the sensor-assay potency score (higher = more potent) is -0.411.

Sequence TAGCACTTTCCCATCCGGGTGA yielded a sensor-assay potency score (higher = more potent) of 0.401.

Take TGTAGTAGCGCACCCTCTCAGC: the sensor-assay potency score (higher = more potent) is -1.06.

Consider TTGTCTCGGAACACCTCACAGA, for which the sensor-assay potency score (higher = more potent) is -0.903.

As for TTCGGCAGCCGCACTTCCGAGC, the sensor-assay potency score (higher = more potent) was -1.09.

On to TTGCACAGGGTGACAGCCGGGA, for which the sensor-assay potency score (higher = more potent) is -0.486.

With TTTCTCGCTCATCCAGGGCAGT, the sensor-assay potency score (higher = more potent) was -1.12.

The target of a further experiment is ACOT1. The experiment is described as above. The following applies: shRNA.
Take AGTTGTGGTCATCCTGACCTAC: the sensor-assay potency score (higher = more potent) is -1.25.

Turning to TAGCGCTCGTGCCGCACCCGGC, the sensor-assay potency score (higher = more potent) was -1.32.

Take TTTTACCTCAGGATGACTGAGC: the sensor-assay potency score (higher = more potent) was -0.46.

For TTGTAGCGTAAGGTTCCCCCAA, the sensor-assay potency score (higher = more potent) is -1.03.

With AACATGTCCACAATGCCAGGAA, the sensor-assay potency score (higher = more potent) is -0.319.

Regarding TACCTCAGGATGACTGAGCAAG, the sensor-assay potency score (higher = more potent) is -0.802.

Consider TGAGCAAGTAGTTCACAGCTTC, for which the sensor-assay potency score (higher = more potent) was -0.12.

As to TTCATAGTTATAGTAAGCCAGA, the sensor-assay potency score (higher = more potent) was -1.24.

For ATCTTTGGTCACCTTGATGCGA, the sensor-assay potency score (higher = more potent) was -0.779.

As for AGCTCTTCTGGTCAGGTCCTTC, the sensor-assay potency score (higher = more potent) is -1.49.

With ATTCGCACCGGTTCGTCCCAGC, the sensor-assay potency score (higher = more potent) was -0.912.

As for TCGCACGTCGCGCTTCACCAGC, the sensor-assay potency score (higher = more potent) is -1.56.

The target of the next experiment is ACOT6. The experiment is described as above. The following applies: shRNA.
For the sequence TTGGTGATTGTGTTCCTCCAGT, the sensor-assay potency score (higher = more potent) was -0.204.

For the sequence TTGATAAGTACAGTGGCTGTGA, the sensor-assay potency score (higher = more potent) is 0.402.

In the case of TTACTTTTCCTAGATCATCGAC, the sensor-assay potency score (higher = more potent) is -0.0892.

Take TTAGGAATAATCATATCCTTGT: the sensor-assay potency score (higher = more potent) came to 0.922.

In the case of TTTCCCATGAGCTTGTAGCCTT, the sensor-assay potency score (higher = more potent) was -0.268.

In turn, AATACTAGGACCTTTCACCTTT displayed a sensor-assay potency score (higher = more potent) of 0.28.

Source of the values: the OligoGym collection.
Further: reference of the scale not given here.
